# An excerpt weighted towards active compounds, which were near 2.1% of everything screened.
# YB-1 expr inh – YB-1 expression inhibition; U2OS, qRT-PCR YB-1 vs CDIP delta delta Cp, 16 h; active compounds read high; zero = DMSO, each unit about twofold; delta delta Cp (YB-1 minus CDIP) (concentration not given with the values); 30,000 compounds, 0.37% hits; AID 434959;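 active means delta delta Cp rounded down to an integer at or above 3, about 3 SD of DMSO wells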;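 further: higher means less YB-1 transcript or more CDIP transcript relative to DMSO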
# U2OS ROS induce – raises reactive oxygen species in U2OS cancer cells; U2OS ROS induction, H2DCF-DA fluorescence; ROS induction (% of piperlongumine), % at 10 µM; 46,000 compounds, 2% hits; AID 624156; in the data active means ROS induction above about 79%, passing the limit was not always enough;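 further: 0% = DMSO vehicle median and 100% = reference compound median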
# Starred values were filed as active, the others as inactive; . = not tested or not shown.
SMILES,YB-1 expr inh,U2OS ROS induce
CC(Cc1ccccc1)NC(=O)CC(c1ccccc1)c1cc(Br)ccc1O (stereo unspecified),.,-2
COc1ccccc1N(CC(=O)Nc1ccccc1)S(C)(=O)=O,.,-11
C[C@@H]1CN([C@@H](C)CO)C(=O)c2cccc(NC(=O)C3CCOCC3)c2O[C@@H]1CN(C)C(=O)NC1CCCCC1,-0.01,-10
c1ccc(Nc2ncnc3sc4c(c23)CCCC4)cc1,.,103*
O=S(=O)(c1ccsc1)c1ccsc1,.,-6
CCC(C)S(=O)(=O)c1oc(-c2ccc(C)cc2)nc1S(=O)(=O)c1ccccc1 (stereo unspecified),.,219*
COc1ccc(-n2c(-c3cccc(OC)c3)csc2=NCc2cccnc2)cc1,0.34,116*
Cc1ccc(S(=O)(=O)N[C@@H](Cc2ccccc2)C(=O)CCl)cc1,0.84,79*
COc1ccc(C)cc1N(CC(=O)Nc1cccc(Cl)c1Cl)S(C)(=O)=O,.,85*
Clc1ccccc1/C=C/C=Nc1ccc(N2CCOCC2)cc1,0.031,128*
COC(=O)COc1ccc2c(=O)c(Oc3ccc(OC)cc3)coc2c1,.,22
O=c1cc(N2CCOCC2)oc2c(-c3ccccc3)cccc12,0.11,85*
C[C@@H]1CCCCO[C@@H](CN(C)Cc2ccccc2)[C@@H](C)CN([C@H](C)CO)C(=O)c2cc(NC(=O)c3ccccc3)ccc2O1,0.084,184*
C=CCNC(=S)C(=O)Nc1ccccc1,.,-9
C=CCNC(=O)[C@H]1[C@@H]2C(=O)O[C@@H](c3ccccc3)[C@@H](c3ccccc3)N2[C@@H](c2ccccc2OCCO)[C@]12C(=O)N(C(=O)OCCOC)c1ccccc12,0.09,178*
C[C@H](CO)N1C[C@H](C)[C@H](CN(C)S(=O)(=O)c2cccs2)OCc2cn(nn2)CCCC1=O,-0.47,28
CSc1nnc2c(n1)OC(C)N(C(C)=O)c1ccccc1-2 (stereo unspecified),0.18,12
COc1ccc(-c2nnc(-c3ccc(S(=O)(=O)c4ccccc4)cc3)o2)cc1OC,.,126*
S=c1nn[nH]n1CCc1ccc(Cl)cc1,.,9
COc1ccc(NC(=O)CSc2ncccc2C(=O)Oc2ccccc2Cl)cc1OC,.,9
CCn1cc(C(=O)NCCC(C)C)c2cc(OC)c(OC)cc2c1=O,.,-6
COc1cc(-c2oc3cc(O)c(OC)c(O)c3c(=O)c2OC)ccc1O,-0.76,10
CC1CCN(C(=O)c2ccccc2Br)CC1,.,0
Cc1noc(C)c1S(=O)(=O)Nc1cccc2c1O[C@@H](CN(C)S(=O)(=O)c1ccc(Cl)cc1)[C@@H](C)CN([C@@H](C)CO)C2=O,-0.075,6
Cc1cc(-c2ccco2)n(CC(=O)NCc2ccccc2Cl)n1,.,40
SMILES,YB-1 expr inh,U2OS ROS induce
O=C(O)c1cc(-c2ccccc2)nc2ccccc12,-0.11,2
C[C@H]1CN([C@@H](C)CO)C(=O)Cc2cc(NS(=O)(=O)c3ccc(F)cc3)ccc2O[C@H]1CN(C)Cc1ccc2c(c1)OCO2,0.00092,109*
C[C@@H]1CN([C@H](C)CO)C(=O)CCCn2cc(nn2)CO[C@@H]1CN(C)S(=O)(=O)c1cccs1,-0.34,89*
COC(=O)CNC(=O)c1ccc(Cl)cc1,.,-12
COc1ccc(OC)c(S(=O)(=O)N(C)CC(=O)N2CCOCC2)c1,.,-13
CCOC(=O)c1nnn2c1nc(Sc1nc3ccccc3o1)c1ccccc12,-0.17,108*
O=C(/C=C/c1ccccc1)Nc1ncnc2sc3c(c12)CCC3,.,26
C[C@H]1CN([C@@H](C)CO)C(=O)Cc2cc(NC(=O)CCN3CCOCC3)ccc2O[C@@H]1CN(C)Cc1ccc(Oc2ccccc2)cc1,0.036,18
COc1ccc(C2CC(=O)c3cnc(N)nc3C2)cc1OC (stereo unspecified),.,60
COC(=O)c1cc(C2CC2)[nH]n1,.,0
COc1ccc(S(=O)(=O)N(C)C[C@@H]2OCCCC[C@@H](C)Oc3ccc(NC(=O)NC4CCCCC4)cc3C(=O)N([C@H](C)CO)C[C@@H]2C)cc1,-0.0028,140*
C[C@@H]1CN([C@@H](C)CO)C(=O)c2cccc(NC(=O)c3cnccn3)c2O[C@H]1CN(C)Cc1ccc(Cl)c(Cl)c1,0.25,87*
Cc1ccc(S[C@]2(C(=O)NCCCN(C)C)CC(=O)N(C3CCCCC3)[C@@H]2c2ccc(CO)cc2I)cc1,-0.051,6
C[C@@H]1CCCCO[C@H](CN(C)CC2CCCCC2)[C@@H](C)CN([C@H](C)CO)C(=O)c2cc(NS(=O)(=O)c3ccc(F)cc3)ccc2O1,0.057,98*
CSc1nnc(-c2ccc(C(C)(C)C)cc2)n1C,.,-10
CCc1nc2sc3c(NCCc4ccccc4)ncnc3c2c2c1CCCC2,.,-5
O=C(CSc1ccc(-c2ccncc2)nn1)NCCc1ccccc1,.,10
Cc1ccc(S(=O)(=O)Nc2ccc3c(c2)C(=O)N([C@H](C)CO)C[C@H](C)[C@@H](CN(C)S(=O)(=O)c2ccccc2)OCCCC[C@@H](C)O3)cc1,-0.22,137*
COc1ccc(CNC(=S)NN)cc1,.,-10
Cc1ccc(CNC(=O)CSc2nc(NC3CCCCC3)c3ccccc3n2)cc1,.,12
COCCOC(=O)N1C(=O)[C@@]2(c3cc(C#CCCO)ccc31)[C@H](c1ccccc1OCCO)N1[C@H](c3ccccc3)[C@H](c3ccccc3)OC(=O)[C@H]1[C@@H]2C(=O)NC[C@H](O)c1ccccc1,0.35,29
COc1ccc(CN(C)C[C@H]2Oc3ccc(NC(=O)c4ccncc4)cc3C(=O)N([C@H](C)CO)C[C@@H]2C)cc1,0.084,-9
CCOC(=O)c1cnn(-c2ccccc2)c1NC(=O)Nc1cccc(Cl)c1,.,-8
Cc1cc(OCC(=O)N(Cc2ccc(Cl)cc2)Cc2ccco2)cc(C)c1Cl,.,14
Oc1ccc(C=Nc2ccccc2)cc1,-0.17,34
SMILES,YB-1 expr inh,U2OS ROS induce
Cc1noc(C)c1S(=O)(=O)Nc1ccc2c(c1)C(=O)N([C@H](C)CO)C[C@H](C)[C@@H](CN(C)Cc1ccc(Cl)c(Cl)c1)O2,-0.026,72
O=C(CSc1nnc(-c2ccncc2)n1-c1ccccc1)Nc1ccc(C(F)(F)F)cc1,.,4
CC(C)NC(=O)N(C)C[C@@H]1Oc2ncc(-c3cc4ccccc4o3)cc2C(=O)N([C@H](C)CO)C[C@@H]1C,-0.21,-6
O=[N+]([O-])c1ccc(N2CCN(S(=O)(=O)c3ccc(Cl)s3)CC2)cc1NCc1ccco1,.,36
O=C(O)C1CCCN(S(=O)(=O)N2CCCCC2)C1 (stereo unspecified),.,-2
Cc1ccc(S(=O)(=O)N(C)C[C@H]2Oc3ccc(NC(=O)Nc4c(C)noc4C)cc3CC(=O)N([C@@H](C)CO)C[C@H]2C)cc1,9.8*,-11
CC1=C(C(=O)Nc2ccc(F)cc2)C(c2ccc(F)cc2)C2=C(CC(c3ccccc3)CC2=O)N1 (stereo unspecified),.,7
N#CCCN(/N=C/c1ccccc1)C1=NS(=O)(=O)c2ccccc21,-0.07,128*

# Screens: PubChem BioAssay, Broad Institute
